Source: PubChem BioAssay (NCATS)
Inconclusive results are not listed. Active and inactive are the calls of the source. Calls follow the shape of the dose curve; as a rule, active = well fitted curve in the direction sought with a large enough effect; inconclusive = small, poorly fitted or top-dose-only effect, or another doubt; inactive = no such curve, though single readings can be large; an effect the other way counts as inactive or inconclusive.

How the values were obtained:
[1] = Quantitative High-Throughput drug screen in 47 multiple myeloma cell lines against the NCATS MIPE library collection: KMS12BM_JCRB cell viability assay (AID 1918971); also: nearly all actives have a fitted effect of over 35% in size; also: potency is read from the fitted curve at half-maximal effect
Method in brief: (§1)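 qHTS of the MIPE 4.0 collection: 500 myeloma cells/well, 48 h drug exposure at 37C in 5% CO2, then CellTiter-Glo for 5 min at room temperature before luminescence reading.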

[2] = Quantitative High-Throughput drug screen in 47 multiple myeloma cell lines against the NCATS MIPE library collection: KMS12PE_JCRB cell viability assay (AID 1918972); also: nearly all actives have a fitted effect of over 30% in size; also: potency is read from the fitted curve at half-maximal effect
Method in brief: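 Inhibition of cell viability is measured here. Each line was plated at 500 cells per well, treated with MIPE 4.0 drugs, kept 48 hours at 37C, then assayed for ATP content by CellTiter-Glo luminescence.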

[3] = Quantitative High-Throughput drug screen in 47 multiple myeloma cell lines against the NCATS MIPE library collection: KMS26_JCRB cell viability assay (AID 1918975); also: nearly all actives have a fitted effect of over 45% in size; also: potency is read from the fitted curve at half-maximal effect
Method in brief: as §1

[4] = Quantitative High-Throughput drug screen in 47 multiple myeloma cell lines against the NCATS MIPE library collection: MMM1_PLB cell viability assay (AID 1918976); also: potency is read from the fitted curve at half-maximal effect; nearly all actives have a fitted effect of over 35% in size
Method in brief: (§2)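 ATP-based luminescence (CellTiter-Glo, 5 min RT incubation) quantified surviving cells following two days' treatment with MIPE 4.0 agents at 37 °C, 5% CO2.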

[5] = Quantitative High-Throughput drug screen in 47 multiple myeloma cell lines against the NCATS MIPE library collection: NCIH929_DSMZ cell viability assay (AID 1918978); also: nearly all actives have a fitted effect of over 35% in size; also: potency is read from the fitted curve at half-maximal effect
Method in brief: as §2

[6] = Quantitative High-Throughput drug screen in 47 multiple myeloma cell lines against the NCATS MIPE library collection: OCIMY1_PLB cell viability assay (AID 1918979); also: nearly all actives have a fitted effect of over 35% in size; also: potency is read from the fitted curve at half-maximal effect
Method in brief: as §2

[7] = Quantitative High-Throughput drug screen in 47 multiple myeloma cell lines against the NCATS MIPE library collection: MM1S_ATCC cell viability assay (AID 1918980); also: potency is read from the fitted curve at half-maximal effect; nearly all actives have a fitted effect of over 45% in size
Method in brief: as §2

[8] = Quantitative High-Throughput drug screen in 47 multiple myeloma cell lines against the NCATS MIPE library collection: MM1R_ATCC cell viability assay (AID 1918981); also: nearly all actives have a fitted effect of over 35% in size; also: potency is read from the fitted curve at half-maximal effect
Method in brief: as §2

[9] = Quantitative High-Throughput drug screen in 47 multiple myeloma cell lines against the NCATS MIPE library collection: L363_DSMZ cell viability assay (AID 1918984); settings: L363 myeloma viability, CellTiter-Glo ATP luminescence, 48 h; viability (% of control): at 45.8 µM (top of the series); also: nearly all actives have a fitted effect of over 40% in size; also: potency is read from the fitted curve at half-maximal effect
Method in brief: as §2

[10] = Quantitative High-Throughput drug screen in 47 multiple myeloma cell lines against the NCATS MIPE library collection: KMS34_JCRB cell viability assay (AID 1918985); also: nearly all actives have a fitted effect of over 40% in size; also: potency is read from the fitted curve at half-maximal effect
Method in brief: as §2

[11] = Quantitative High-Throughput drug screen in 47 multiple myeloma cell lines against the NCATS MIPE library collection: OCIMY5_PLB cell viability assay (AID 1918988); also: potency is read from the fitted curve at half-maximal effect; nearly all actives have a fitted effect of over 65% in size
Method in brief: as §2

[12] = Quantitative High-Throughput drug screen in 47 multiple myeloma cell lines against the NCATS MIPE library collection: OPM1_PLB cell viability assay (AID 1918989); also: nearly all actives have a fitted effect of over 40% in size; also: potency is read from the fitted curve at half-maximal effect
Method in brief: as §2

[13] = Quantitative High-Throughput drug screen in 47 multiple myeloma cell lines against the NCATS MIPE library collection: SKMM1_PLB cell viability assay (AID 1919863); settings: SKMM1 myeloma viability, CellTiter-Glo ATP, 48 h; viability: hits give low values; also: nearly all actives have a fitted effect of over 35% in size; also: potency is read from the fitted curve at half-maximal effect
Method in brief: as §2

[14] = Quantitative High-Throughput drug screen in 47 multiple myeloma cell lines against the NCATS MIPE library collection: KMS28PE_JCRB cell viability assay (AID 1918983); also: nearly all actives have a fitted effect of over 35% in size; also: potency is read from the fitted curve at half-maximal effect
Method in brief: as §2

[15] = Quantitative High-Throughput drug screen in 47 multiple myeloma cell lines against the NCATS MIPE library collection: OCIMY7_PLB cell viability assay (AID 1918987); settings: OCI-MY7 myeloma viability, CellTiter-Glo ATP, 48 h; viability (% of DMSO): at 45.8 µM (top of the series); also: nearly all actives have a fitted effect of over 65% in size; also: potency is read from the fitted curve at half-maximal effect
Method in brief: as §2

[16] = Quantitative High-Throughput drug screen in 47 multiple myeloma cell lines against the NCATS MIPE library collection: KMS21BM_JCRB cell viability assay (AID 1918974); settings: ATP luminescence, 48 h; viability: at 45.8 µM (top of the series); also: potency is read from the fitted curve at half-maximal effect
Method in brief: (§3)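 Myeloma cell lines, 500 cells per well, exposed to MIPE 4.0 library compounds for 48 h at 37C, 5% CO2. Viability from ATP by CellTiter-Glo luminescence; normalised to DMSO (100%) and media-only (0%) wells.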

[17] = Quantitative High-Throughput drug screen in 47 multiple myeloma cell lines against the NCATS MIPE library collection: MOLP8_DSMZ cell viability assay (AID 1918977); also: potency is read from the fitted curve at half-maximal effect; nearly all actives have a fitted effect of over 45% in size
Method in brief: as §2

[18] = Quantitative High-Throughput drug screen in 47 multiple myeloma cell lines against the NCATS MIPE library collection: LP1_DSMZ cell viability assay (AID 1918982); also: nearly all actives have a fitted effect of over 35% in size; also: potency is read from the fitted curve at half-maximal effect
Method in brief: as §2

[19] = Quantitative High-Throughput drug screen in 47 multiple myeloma cell lines against the NCATS MIPE library collection: U266_ATCC cell viability assay (AID 1919864); also: nearly all actives have a fitted effect of over 35% in size; also: potency is read from the fitted curve at half-maximal effect
Method in brief: as §2

[20] = Quantitative High-Throughput drug screen in 47 multiple myeloma cell lines against the NCATS MIPE library collection: KMS20_JCRB cell viability assay (AID 1918973); also: nearly all actives have a fitted effect of over 45% in size
Method in brief: as §3

CC(NCCc1ccc(O)cc1)C(O)c1ccc(O)cc1 (centres undefined)
active: Potency [4] 14.8 µM | Potency [7] 5.9 µM | Potency [8] 4.18 µM | Potency [11] 0.132 µM
inactive: Potency [1] | Potency [2] | Potency [3] | Potency [5] | Potency [6] | Potency [9] | Potency [10] | Potency [12] | viability [13] 131%

C[C@@H]1CC=CC=CC=CC=C[C@@H](O[C@@H]2O[C@H](C)[C@@H](O)[C@H](N)[C@H]2O)C[C@@H]2O[C@](O)(C[C@@H](O)C[C@@H]3O[C@@H]3C=CC(=O)O1)C[C@H](O)[C@@H]2C(=O)O
active: Potency [1] 10.5 µM | Potency [4] 23.5 µM | Potency [5] 16.6 µM | Potency [6] 9.35 µM | Potency [7] 20.9 µM | Potency [8] 14.8 µM | Potency [14] 14.8 µM | Potency [10] 18.7 µM | Potency [15] 2.96 µM | Potency [11] 11.8 µM | Potency [12] 16.6 µM
inactive: Potency [2] | Potency [3]

COc1cc2nc(-c3cc(F)ccc3O)nc(N[C@@H]3CNC[C@@H]3C(C)(C)O)c2cc1OC
active: Potency [1] 20.9 µM | Potency [2] 8.33 µM | Potency [16] 0.935 µM | Potency [3] 18.7 µM | Potency [17] 5.9 µM | Potency [5] 7.43 µM | Potency [6] 18.7 µM | Potency [7] 18.7 µM | Potency [8] 9.35 µM | Potency [18] 9.35 µM | Potency [14] 20.9 µM | Potency [9] 1.87 µM | Potency [10] 16.6 µM | Potency [15] 2.64 µM | Potency [11] 13.2 µM | Potency [12] 3.72 µM | Potency [19] 20.9 µM

COc1ccc2cc1Oc1ccc(cc1)C[C@H]1c3cc(c(OC)cc3CCN1C)Oc1c(OC)c(OC)cc3c1[C@H](C2)N(C)CC3
active: Potency [1] 13.2 µM | Potency [2] 4.69 µM | Potency [3] 14.8 µM | Potency [4] 6.62 µM | Potency [5] 20.9 µM | Potency [6] 18.7 µM | Potency [7] 18.7 µM | Potency [8] 13.2 µM | Potency [14] 14.8 µM | Potency [9] 5.9 µM | Potency [10] 14.8 µM | Potency [15] 16.6 µM | Potency [11] 16.6 µM | Potency [12] 18.7 µM | Potency [19] 18.7 µM

CCC(=C(CC)c1ccc(O)cc1)c1ccc(O)cc1
inactive: Potency [20]
active: Potency [1] 13.2 µM | Potency [2] 13.2 µM | Potency [3] 13.2 µM | Potency [5] 16.6 µM | Potency [7] 14.8 µM | Potency [8] 14.8 µM | Potency [14] 18.7 µM | Potency [10] 23.5 µM | Potency [11] 20.9 µM

CN1CCN(c2cccc(Nc3nc4c(-c5ccc(S(C)(=O)=O)cc5)cccn4n3)c2)CC1
active: Potency [1] 9.35 µM | Potency [2] 0.833 µM | Potency [16] 3.32 µM | Potency [3] 20.9 µM | Potency [4] 16.6 µM | Potency [5] 2.64 µM | Potency [8] 16.6 µM | Potency [18] 14.8 µM | Potency [14] 16.6 µM | Potency [9] 3.32 µM | Potency [15] 0.743 µM | Potency [11] 4.69 µM | Potency [12] 2.35 µM | Potency [13] 18.7 µM | Potency [19] 3.32 µM

N#CC(=C1Nc2ccccc2S1)c1ccnc(OCc2ccc(CN3CCOCC3)cc2)n1
active: Potency [1] 26.4 µM | Potency [2] 0.059 µM | Potency [16] 0.0264 µM | Potency [3] 20.9 µM | Potency [4] 14.8 µM | Potency [5] 4.69 µM | Potency [7] 1.48 µM | Potency [8] 14.8 µM | Potency [18] 20.9 µM | Potency [9] 0.0372 µM | Potency [10] 18.7 µM | Potency [11] 8.33 µM | Potency [12] 16.6 µM | Potency [19] 5.26 µM

O=S(=O)(O)c1ccc2cc(N=Nc3cc(S(=O)(=O)O)c4cccnc4c3O)ccc2c1
active: Potency [1] 16.6 µM | Potency [3] 20.9 µM | Potency [4] 3.72 µM | Potency [5] 7.43 µM | Potency [7] 13.2 µM | Potency [8] 20.9 µM | Potency [14] 18.7 µM | Potency [11] 9.35 µM | Potency [12] 13.2 µM | Potency [19] 13.2 µM
inactive: Potency [2] | Potency [6]

O=C1CN2Cc3c(ccc(Cl)c3Cl)N=C2N1
active: Potency [1] 23.5 µM | Potency [4] 23.5 µM | Potency [7] 18.7 µM | Potency [14] 23.5 µM | Potency [11] 23.5 µM | Potency [12] 13.2 µM
inactive: Potency [2] | Potency [20] | Potency [6] | Potency [9]

COc1cc2c(cc1OC)[C@@H]1Cc3ccc(OC)c(OC)c3CN1CC2
inactive: Potency [5] | Potency [6]
active: Potency [1] 18.7 µM | Potency [2] 0.332 µM | Potency [3] 4.69 µM | Potency [4] 16.6 µM | Potency [17] 7.43 µM | Potency [7] 2.96 µM | Potency [14] 20.9 µM | Potency [11] 5.9 µM

CN(C)CC[C@H](CSc1ccccc1)Nc1ccc(S(=O)(=O)NC(=O)c2ccc(N3CCN(Cc4ccccc4-c4ccc(Cl)cc4)CC3)cc2)cc1[N+](=O)[O-]
active: Potency [1] 0.187 µM | Potency [2] 0.0235 µM | Potency [16] 0.0833 µM | Potency [3] 1.66 µM | Potency [4] 0.526 µM | Potency [6] 3.72 µM | Potency [7] 1.66 µM | Potency [8] 0.833 µM | Potency [18] 23.5 µM | Potency [14] 1.48 µM | Potency [15] 0.209 µM | Potency [11] 0.0469 µM | Potency [12] 10.5 µM | Potency [13] 18.7 µM | Potency [19] 14.8 µM

CC1C(=O)OC2C(O)C34C5CC(C(C)(C)C)C36C(OC(=O)C6O)OC4(C(=O)O5)C12O (centres undefined)
inactive: Potency [1] | Potency [2] | Potency [3] | Potency [5] | Potency [6] | Potency [8] | Potency [18] | Potency [14] | Potency [15] | Potency [12] | Potency [19]
active: Potency [4] 0.0187 µM | Potency [7] 20.9 µM | Potency [10] 23.5 µM | Potency [13] 11.8 µM
